Source: the supplement of paper PMC12340641

Legend:
[1] = molecular target: IKZF1 (dCK*-IKZF1 fusion in HEK293FT) (UniProt Q13422); experiment: inhibition of IKZF1 HTRF signal (DMSO = 0%, pomalidomide 10 uM = 100%); higher = lower IKZF1 protein level; details: compound concentration: 5 uM, overnight (~20 h)
Summary of the method: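 HEK293FT cells stably expressing a dCK*-IKZF1 fusion (2000/well, 384-well) were treated overnight at 37 °C with 5 μM compound in single wells. They were then lysed 30 min at room temperature, and lysate was incubated overnight with a commercial HTRF total-IKZF1 antibody kit. The time-resolved FRET ratio (665/620 nm) was background-subtracted. Percent inhibition of IKZF1 signal was normalised per plate to vehicle (0%) and a reference degrader (100%).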

HEK293FT dCK*-only = experiment: relative growth in counter assay (no AraC = 100%, AraC + DMSO = 0%); higher = more growth rescue independent of IKZF1; details: compound concentration: 5 uM; AraC concentration: 0.3 uM; overnight pretreatment + 4 days AraC
Summary of the method: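 In 384-well plates, 300 HEK293FT cells per well expressing an engineered kinase construct alone got 5 μM compound 2 h after seeding. After overnight at 37 °C, 0.3 μM nucleoside suicide substrate plus medium was applied for 4 days. Counting of Hoechst 33342-stained nuclei by imaging on day 5 was normalised per plate, with 100% for no-substrate wells and 0% for substrate plus vehicle.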

HEK293FT dCK*-IKZF1 = experiment: relative growth recovery (pomalidomide 10 uM = 100%, DMSO = 0%); higher = more growth rescue (IKZF1 fusion degradation); details: compound concentration: 5 uM; AraC concentration: 0.3 uM; overnight pretreatment + 4 days AraC
Summary of the method: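 On day 5, whole-well imaging was used to count Hoechst 33342-stained nuclei of HEK293FT cells stably carrying a deoxycytidine kinase–IKZF1 fusion. These cells had received 5 μM compound 2 h after seeding, followed after overnight at 37 °C by a nucleoside suicide substrate at 0.3 μM plus medium for 4 days. Growth recovery was normalised on each plate against a reference degrader and vehicle, which defined 100% and 0%, and values are duplicate means from separate days.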

Sequence of IKZF1 (dCK*-IKZF1 fusion in HEK293FT) (Q13422 whole entry, looked up, the tested form may be a part): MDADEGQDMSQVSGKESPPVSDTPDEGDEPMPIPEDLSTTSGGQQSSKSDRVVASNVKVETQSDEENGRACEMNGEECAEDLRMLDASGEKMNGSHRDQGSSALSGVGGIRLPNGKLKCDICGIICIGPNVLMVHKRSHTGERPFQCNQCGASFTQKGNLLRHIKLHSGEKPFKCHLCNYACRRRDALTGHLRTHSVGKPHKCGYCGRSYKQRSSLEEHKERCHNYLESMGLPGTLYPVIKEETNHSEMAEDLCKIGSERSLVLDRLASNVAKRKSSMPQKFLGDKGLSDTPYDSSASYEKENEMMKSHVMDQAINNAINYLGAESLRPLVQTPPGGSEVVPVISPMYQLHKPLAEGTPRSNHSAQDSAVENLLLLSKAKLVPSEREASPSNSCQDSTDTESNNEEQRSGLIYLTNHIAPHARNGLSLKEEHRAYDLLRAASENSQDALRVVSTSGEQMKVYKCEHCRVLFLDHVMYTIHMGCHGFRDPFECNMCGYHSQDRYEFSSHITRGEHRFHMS

Compound | inhibition of IKZF1 HTRF signal [1] [%] | relative growth in counter assay (HEK293FT dCK*-only) [%] | relative growth recovery (HEK293FT dCK*-IKZF1) [%]
COc1ccc(-c2ccc3ncc4c(c3c2)n(-c2ccc(N3CCNCC3)c(C(F)(F)F)c2)c(=O)n4C)cn1 | 88.1 | -35.1 | -15.2
c1ccc(-c2ccc(C(c3ccccc3)n3ccnc3)cc2)cc1 (centres undefined) | 17.6 | 3.99 | -0.555
O=C(/C=C/c1ccc2ccccc2n1)c1ccncc1 | -36.5 | -35.1 | -15
